# Measured values from PubChem BioAssay.
# Several values for one entry are separate records, joined by “and”; a condition that tells them apart may be missing. Equal entries are not always repeated. Activity calls are given as the source filed them.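 How the source made its calls, unless noted: active means compounds lowering colon cancer cell viability after pretreatment blocking the GSK3B kinase; inactive means the rest.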
# Assays:
# [1] = blockers of polyQ-driven CASP3 activation – cell-based (AID 1583); settings: polyglutamine-induced caspase-3 activation, cell assay; stronger effect = higher value;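 tested at 10 µM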
# [2] = compounds altering viability of human ES cells (AID 493140; call rule not given here;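 further: cells exposed to compounds for four days before counting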); settings: human embryonic stem cell survival screen; stronger effect = higher value
# [3] = stimulators of insulin release from INS-1E, primary screen, cell-based, 5 mM glucose, NPC library (AID 1117329;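 active means compound raises insulin release from rat beta cells at 5 mM glucose, no numeric limit stated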); settings: rat INS-1E insulin secretion, at 10 µM, stronger effect = higher value
# [4] = growth inhibition of GSK3B-pretreated HCT116 cells – cell-based, CellTiter-Glo, 0.2 to 20 µM (AID 1117336); settings: HCT116 viability after GSK3B inhibitor, at 20 µM, stronger effect = higher value
# [5] = inhibition of endothelial tube formation, primary screen, imaging, VEGF stimulated, CD31 staining, tube area, NPC library (AID 1117340;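 active means compound that reduces growth-factor-driven endothelial tube area in a mixed cell culture, no cutoff stated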); settings: VEGF-stimulated ADSC/ECFC co-culture, at 10 µM, stronger effect = higher value
# [6] = GLP1 release stimulators, primary, NCI-H716, NPC library (AID 1117341;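 active means compound raises GLP1 secretion from the human gut endocrine cells, with no numeric limit stated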); settings: NCI-H716 cells, at 10 µM, stronger effect = higher value
# [7] = HCT116 colon cancer cell growth inhibition, primary screen, CellTiter-Glo luminescence, NPC library (AID 1117342;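 active means compounds that lower survival of HCT116 colon cancer cells in the luminescence readout, no numeric limit stated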); settings: at 20 µM (top of the series)
# [8] = reduced SW480 viability measured with CellTiter-Glo, NPC library, primary (AID 1117343;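 active means compounds that lower viability of the colon cancer cells in the luminescence readout, with no numeric limit stated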); settings: CellTiter-Glo luminescence; at 20 µM (top of the series) unless noted
# [9] = NPC library primary testing for decreased DLD-1 cell viability via CellTiter-Glo (AID 1117346;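 active means compounds that lower survival of DLD-1 colon cancer cells in the luminescence readout, no cutoff given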); settings: DLD-1 viability, CellTiter-Glo luminescence; at 20 µM (top of the series)
# [10] = target: 6-phosphogluconate dehydrogenase, decarboxylating (Homo sapiens) (UniProt P52209); assay: inhibition of human phosphogluconate dehydrogenase – biochemical, recombinant enzyme, NADPH absorbance, primary screen (AID 1159550;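 active means at least 20% inhibition of 6-phosphogluconate dehydrogenase activity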); settings: recombinant 6PGD, NADPH absorbance 341 nm; at 10 µM; stronger effect = higher value
# [11] = modulation of C. elegans fzo-1 (AID 1259413; call rule not given here;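 further: fzo-1 mutant C. elegans worms in liquid wells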); settings: C. elegans fzo-1 modulator screen, mean read-out; stronger effect = higher value
# [12] = EMT-state selective cytotoxicity in co-culture – imaging, PC-3E GFP, TEM4-18 mCherry, primary screen (AID 1345086;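 active means compounds killing one labelled cell type while sparing the other, by normalised counts and ratio limits, not self-fluorescent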;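 on all read-outs here: cells exposed to compound for 72 h before imaging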;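 on red/green cell ratio (normalised): normalised mesenchymal count divided by normalised epithelial count so high means epithelial killing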); settings: PC-3E GFP / TEM4-18 mCherry co-culture, imaging cell counts, at 1 µM; for red/green cell ratio (normalised): actives lie on both sides, counts scaled to control wells, 1 = unselective
# [13] = MELAS cybrid and Rieske KO viability enhancers – cell-based, MELAS cybrids, Rieske KO mouse fibroblasts, CellTiter-Glo, primary screen (AID 1508586;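 active means mean z-score across replicates of 1.96 or higher in either the MELAS or the Rieske mutant cell line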;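 further: z relative to plate mean and SD of compound and empty wells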); settings: low glucose
# [14] = target: NAD(+) hydrolase SARM1 (Homo sapiens) (UniProt Q6SZW1); assay: blocking NAD cleavage by SARM1 SAM-TIR – cell lysate, NAD-Glo luminescence (AID 1508614;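 active means compound whose remaining NAD level is above about 45 nM, limit read from the data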); settings: SAM-TIR HEK293T lysate NADase, at 1 µM, stronger effect = higher value
# [15] = target: Mitogen-activated protein kinase 7 (Homo sapiens) (UniProt Q13164); assay: Gal4-ERK5 driven luciferase induction – cell-based, HTS, primary screen (AID 1508626;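 active means luciferase signal above three times the same-plate solvent-only control wells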;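 further: luciferase driven by Gal4-ERK5 fusion binding five Gal4 sites before minimal TATA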); settings: HeLa Gal4-ERK5 transactivation, 18 h, at 5 µM, stronger effect = higher value
# [16] = galactose survival enhancers in mitochondrial complex I cybrids – cell-based, galactose medium, ATP luminescence, primary screen (AID 1645843;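 active means z-score of at least 1.8 in each of two replicates, scored against plate mean and spread of sample wells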;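 further: positive z means more ATP and so rescue of galactose-driven cybrid death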); settings: complex I mutant cybrid cells, 72 h, stronger effect = higher value
# [17] = viability loss with induced miR-34 in A549 – imaging, A549 dox-inducible miR-34, nuclei and caspase counts, primary screen (AID 1347080;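 active means compounds whose cell count with miR-34 switched on is under 0.7 times the count with it off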); settings: A549 miR-34 inducible, Hoechst nuclei count, 48 h
# [18] = P. berghei load reduction in hepatocytes – cell-based, HepG2, luciferase luminescence, HepG2 viability, primary screen (AID 624349; in the data active means parasite load remaining mostly below about 12%, no sharp cut-off; inactive means mostly above about 10%;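 further: 100% = mean of DMSO negative control wells on the same plate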); settings: P. berghei liver stage in HepG2, luciferase luminescence, concentration not given here; parasite load remaining: stronger effect = lower value; viability: measured here: HepG2 viability without parasites
# [19] = Wnt pathway potentiators raising nuclear beta-catenin – imaging, WNT3A-conditioned medium, mouse C2C12, NPC library, primary screen (AID 1117326; in the data active means nuclear beta-catenin stimulation mostly above about 4.2%, no sharp cut-off; inactive means mostly below about 10%); settings: stronger effect = higher value
# [20] = measured here: epithelial PC-3E GFP cell survival
# [21] = measured here: mesenchymal TEM4-18 mCherry cell survival
# [22] = MELAS cybrid survival, CellTiter-Glo 48 h, stronger effect = higher value
# [23] = Rieske KO mouse fibroblast survival, CellTiter-Glo 72 h
# [24] = stronger effect = lower value, cell number ratio, induced over uninduced
# [25] = measured here: relative caspase fold change +Dox/-Dox
# [26] = measured here: total cells with miR-34 induction, stronger effect = lower value
# [27] = measured here: total cells without miR-34 induction
# 6-phosphogluconate dehydrogenase, decarboxylating (Homo sapiens), sequence (P52209 whole entry, looked up): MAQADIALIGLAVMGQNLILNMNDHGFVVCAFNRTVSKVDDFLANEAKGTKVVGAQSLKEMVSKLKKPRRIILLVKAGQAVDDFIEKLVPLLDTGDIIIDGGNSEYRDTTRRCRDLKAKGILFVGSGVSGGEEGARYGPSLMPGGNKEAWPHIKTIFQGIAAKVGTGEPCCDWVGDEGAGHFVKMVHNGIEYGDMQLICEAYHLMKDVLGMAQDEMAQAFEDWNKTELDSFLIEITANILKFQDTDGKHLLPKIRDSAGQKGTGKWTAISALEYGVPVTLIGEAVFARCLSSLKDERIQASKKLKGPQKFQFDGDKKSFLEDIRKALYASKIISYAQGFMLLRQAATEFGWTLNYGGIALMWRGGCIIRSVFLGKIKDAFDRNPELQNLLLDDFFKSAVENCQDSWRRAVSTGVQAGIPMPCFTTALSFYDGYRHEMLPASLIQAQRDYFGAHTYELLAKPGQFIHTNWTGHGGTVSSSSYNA
# Mitogen-activated protein kinase 7 (Homo sapiens), sequence (Q13164 whole entry, looked up, the tested form may be a part): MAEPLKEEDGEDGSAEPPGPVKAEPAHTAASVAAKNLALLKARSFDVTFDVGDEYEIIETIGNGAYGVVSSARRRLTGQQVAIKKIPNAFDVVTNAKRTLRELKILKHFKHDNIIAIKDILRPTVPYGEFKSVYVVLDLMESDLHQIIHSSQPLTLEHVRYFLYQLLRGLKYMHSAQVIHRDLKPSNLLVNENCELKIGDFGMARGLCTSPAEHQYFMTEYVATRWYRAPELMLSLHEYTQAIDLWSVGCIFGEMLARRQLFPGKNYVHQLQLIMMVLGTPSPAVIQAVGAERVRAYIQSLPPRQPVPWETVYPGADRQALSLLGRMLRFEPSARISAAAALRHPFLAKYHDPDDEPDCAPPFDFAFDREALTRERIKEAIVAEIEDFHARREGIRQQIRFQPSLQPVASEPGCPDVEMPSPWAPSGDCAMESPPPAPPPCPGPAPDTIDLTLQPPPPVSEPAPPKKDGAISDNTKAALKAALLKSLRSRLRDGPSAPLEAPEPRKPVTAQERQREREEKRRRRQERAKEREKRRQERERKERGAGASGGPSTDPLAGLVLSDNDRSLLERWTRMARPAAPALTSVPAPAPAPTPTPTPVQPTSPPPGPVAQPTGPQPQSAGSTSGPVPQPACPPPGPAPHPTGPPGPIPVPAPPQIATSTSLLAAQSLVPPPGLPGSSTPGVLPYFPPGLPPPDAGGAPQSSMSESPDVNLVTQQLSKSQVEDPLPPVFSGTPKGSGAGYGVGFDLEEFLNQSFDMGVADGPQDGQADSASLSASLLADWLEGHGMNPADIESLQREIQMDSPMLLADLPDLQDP
# NAD(+) hydrolase SARM1 (Homo sapiens), sequence (Q6SZW1 whole entry, looked up, the tested form may be a part): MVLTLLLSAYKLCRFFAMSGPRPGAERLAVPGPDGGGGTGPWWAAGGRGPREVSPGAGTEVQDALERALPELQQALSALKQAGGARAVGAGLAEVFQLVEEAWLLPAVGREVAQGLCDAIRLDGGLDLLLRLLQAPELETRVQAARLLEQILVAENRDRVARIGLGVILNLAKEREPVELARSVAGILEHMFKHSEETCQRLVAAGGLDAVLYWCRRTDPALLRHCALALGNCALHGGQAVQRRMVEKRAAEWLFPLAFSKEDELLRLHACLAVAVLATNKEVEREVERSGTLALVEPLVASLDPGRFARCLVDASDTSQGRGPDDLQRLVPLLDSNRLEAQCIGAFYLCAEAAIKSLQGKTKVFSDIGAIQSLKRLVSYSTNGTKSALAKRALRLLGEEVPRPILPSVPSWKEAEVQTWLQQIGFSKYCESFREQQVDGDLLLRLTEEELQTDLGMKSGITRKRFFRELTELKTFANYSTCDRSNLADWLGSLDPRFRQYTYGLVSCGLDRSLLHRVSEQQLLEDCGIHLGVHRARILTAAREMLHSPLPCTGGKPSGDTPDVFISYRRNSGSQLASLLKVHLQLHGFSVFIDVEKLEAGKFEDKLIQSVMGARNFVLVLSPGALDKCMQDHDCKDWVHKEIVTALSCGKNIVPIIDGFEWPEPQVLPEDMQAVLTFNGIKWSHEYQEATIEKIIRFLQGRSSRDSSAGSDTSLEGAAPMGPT
structure (smiles),measurement,setting,value
Cc1cc(NS(=O)(=O)c2ccc(N)cc2)no1,inhibition,[1],23.4%
same,survival,[2],30.6 (inactive)
same,insulin secretion stimulation,[3],-2.1% (inactive)
same,viability decrease,[4],1.7% (inactive)
same,tube area decrease,[5],1.9% (inactive)
same,GLP1 secretion stimulation,[6],1.9% (inactive)
same,inhibition of viability,[7],-6.5% (inactive)
same,viability decrease (inhibition),[8],-7.9% (inactive)
same,viability decrease (inhibition),[9],3.95% (inactive)
same,inhibition,[10],11.1% (inactive)
same,mean signal,[11],252 (inactive)
same,red/green cell ratio (normalised),[12],1.25 (inactive)
same,normalised cell number,[12]; [20],1.05
same,normalised cell number,[12]; [21],1.32
same,z-score,[13]; [22],-0.296 (inactive) and -0.181 (inactive)
same,z-score,[13]; [23],-0.35 and -0.048
same,remaining NAD,[14],10 nM (inactive)
same,luciferase signal,[15],64 AU (inactive)
same,z-score,[16],0.255 (inactive)
O=C1CN(/N=C/c2ccc([N+](=O)[O-])o2)C(=O)N1,inhibition,[1],27%
same,survival,[2],10.8 (inactive)
same,insulin secretion stimulation,[3],-2.7% (inactive)
same,viability decrease,[4],26.8% (inactive)
same,tube area decrease,[5],-36% (inactive)
same,GLP1 secretion stimulation,[6],-0.3% (inactive)
same,inhibition of viability,[7],18.2% (inactive)
same,viability decrease (inhibition),[8],46.4% (active)
same,viability decrease (inhibition),[9],8.55% (inactive)
same,inhibition,[10],-10.5% (inactive)
same,mean signal,[11],245 (inactive)
same,red/green cell ratio (normalised),[12],0.97 (inactive)
same,normalised cell number,[12]; [20],1.08
same,normalised cell number,[12]; [21],1.05
same,fold change,[17]; [24],0.928 (inactive) and 0.958 (inactive)
same,fold change,[17]; [25],1.23 and 1.67
same,cell count,[17]; [26],8440 and 12500
same,cell count,[17]; [27],9100 and 13100
same,z-score,[13]; [22],-2.68 (inactive)
same,z-score,[13]; [23],-2.1
same,remaining NAD,[14],10 nM (inactive)
same,luciferase signal,[15],40 AU (inactive)
COc1ccc2c(c1)C(=O)N(CCc1ccc(S(=O)(=O)NC(=O)NC3CCCCC3)cc1)C(=O)C2(C)C,survival,[2],22.9 (inactive)
same,parasite load remaining,[18],128% (inactive)
same,viability,[18],79.4%
same,nuclear beta-catenin stimulation,[19]; at 10 µM,0.7% (inactive)
same,nuclear beta-catenin stimulation,"[19]; stimulation, at 2 µM",10.6%
same,viability decrease,[4],87.4% (active)
same,inhibition of viability,[7],68% (active)
same,viability decrease (inhibition),[8],87.1% (active)
same,viability decrease (inhibition),[9],94% (active)
same,fold change,[17]; [24],0.971 (inactive) and 0.893 (inactive)
same,fold change,[17]; [25],0.765 and 0.69
same,cell count,[17]; [26],9100 and 8180
same,cell count,[17]; [27],9360 and 9160
same,z-score,[13]; [22],-0.157 (inactive) and 0.277 (inactive)
same,z-score,[13]; [23],-0.221 and -0.0621
COc1ccccc1N1CCN(CCCCNC(=O)c2ccc(-c3ccc(C(C)=O)cc3)cc2)CC1,nuclear beta-catenin stimulation,[19]; at 10 µM,9.8% (inactive)
same,nuclear beta-catenin stimulation,"[19]; stimulation, at 2 µM",9.2%
same,viability decrease,[4],55.6% (active)
same,inhibition of viability,[7],51.4% (active)
same,viability decrease (inhibition),[8],69.7% (active)
same,viability decrease (inhibition),[9],13.8% (inactive)
same,fold change,[17]; [24],0.929 (inactive)
same,fold change,[17]; [25],0.93
same,cell count,[17]; [26],8920
same,cell count,[17]; [27],9600
same,z-score,[16],-0.635 (inactive)
COCCOCC(OC)OC,nuclear beta-catenin stimulation,[19]; at 10 µM,1.2% (inactive)
same,nuclear beta-catenin stimulation,"[19]; stimulation, at 2 µM",10.8%
same,viability decrease,[4],0.6% (inactive)
same,inhibition of viability,[7],12.5% (inactive)
same,viability decrease (inhibition),[8],-8.8% (inactive)
same,viability decrease (inhibition),[9],6.9% (inactive)
CCO[C@H](Cc1ccc(OCCc2ccc(OS(C)(=O)=O)cc2)cc1)C(=O)O,nuclear beta-catenin stimulation,[19]; at 10 µM,1.2% (inactive)
same,nuclear beta-catenin stimulation,"[19]; stimulation, at 2 µM",7.6%
same,viability decrease,[4],8.6% (inactive)
same,inhibition of viability,[7],-7.7% (inactive)
same,viability decrease (inhibition),[8],-5.9% (inactive)
same,viability decrease (inhibition),[9],-11.3% (inactive)
CN/C(=C\[N+](=O)[O-])NCCSCc1ccc(CN(C)C)o1,inhibition,[1],6.1%
same,survival,[2],19.6 (inactive)
same,insulin secretion stimulation,[3],-1% (inactive)
same,viability decrease,[4],-7.5% (inactive)
same,tube area decrease,[5],7% (inactive)
same,GLP1 secretion stimulation,[6],-1.4% (inactive)
same,inhibition of viability,[7],2.23% (inactive)
same,viability decrease (inhibition),[8],-25.8% (inactive)
same,viability decrease (inhibition),[9],-22.7% (inactive)
same,inhibition,[10],-3.38% (inactive)
same,mean signal,[11],267 (inactive)
same,red/green cell ratio (normalised),[12],1.01 (inactive)
same,normalised cell number,[12]; [20],1.03
same,normalised cell number,[12]; [21],1.04
same,fold change,[17]; [24],0.934 (inactive) and 0.989 (inactive) and 0.926 (inactive)
same,fold change,[17]; [25],0.757 and 2.23 and 4.08
same,cell count,[17]; [26],10600 and 10300 and 12000
same,cell count,[17]; [27],11300 and 10400 and 13000
same,remaining NAD,[14],10 nM (inactive)
same,luciferase signal,[15],28 AU (inactive)
same,z-score,[16],0.37 (inactive) and -0.285 (inactive)
CC(C)(C)NC(=O)[C@@H]1C[C@@H]2CCCC[C@H]2CN1C[C@@H](O)[C@H](Cc1ccccc1)NC(=O)[C@H](CC(N)=O)NC(=O)c1ccc2ccccc2n1,insulin secretion stimulation,[3],1.9% (inactive)
same,viability decrease,[4],45.8% (inactive)
same,tube area decrease,[5],29.6% (inactive)
same,GLP1 secretion stimulation,[6],-3.7% (inactive)
same,inhibition of viability,[7],74% (active)
same,viability decrease (inhibition),[8],92.3% (active)
same,viability decrease (inhibition),[9],88.3% (active)
CCN(CC)CC(=O)Nc1c(C)cc(C)cc1C,insulin secretion stimulation,[3],-0.3% (inactive)
same,viability decrease,[4],-7.6% (inactive)
same,tube area decrease,[5],7.2% (inactive)
same,GLP1 secretion stimulation,[6],-3.6% (inactive)
same,inhibition of viability,[7],4.6% (inactive)
same,viability decrease (inhibition),[8],6% (inactive)
same,viability decrease (inhibition),[9],-2% (active)
COC(=O)C1=C(C)NC(C)=C(C(=O)OCCN(C)Cc2ccccc2)C1c1cccc([N+](=O)[O-])c1 (configuration not stated),inhibition,[1],5.3%
same,survival,[2],2.33 (inactive)
same,insulin secretion stimulation,[3],2.9% (inactive)
same,viability decrease,[4],91.4% (active)
same,tube area decrease,[5],14.2% (inactive)
same,GLP1 secretion stimulation,[6],-2.4% (inactive)
same,inhibition of viability,[7],104% (active)
same,viability decrease (inhibition),[8],126% (active)
same,viability decrease (inhibition),[9],84.9% (active)
same,inhibition,[10],-13.8% (inactive)
same,mean signal,[11],246 (inactive)
same,red/green cell ratio (normalised),[12],0.81 (inactive)
same,normalised cell number,[12]; [20],1.09
same,normalised cell number,[12]; [21],0.89
same,z-score,[13]; [22],-0.48 (inactive) and -0.0308 (inactive) and 0.219 (inactive)
same,z-score,[13]; [23],-0.154 and -0.712 and 0.12
same,remaining NAD,[14],10 nM (inactive)
same,luciferase signal,[15],48 AU (inactive)
same,z-score,[16],-1.29 (inactive) and -1.5 (inactive) and 0.665 (inactive)
CC(C)CCCC(C)NCCC(C)C (configuration not stated),nuclear beta-catenin stimulation,[19]; at 10 µM,-1.6% (inactive)
same,nuclear beta-catenin stimulation,"[19]; stimulation, at 2 µM",2.7%
same,viability decrease,[4],-5.2% (inactive)
same,inhibition of viability,[7],-0.4% (inactive)
same,viability decrease (inhibition),[8],-8.8% (inactive)
same,viability decrease (inhibition),[9],1.8% (inactive)
COC(=O)C1=C(C)NC(C)=C(C(=O)OC)C1c1ccccc1[N+](=O)[O-],inhibition,[1],28.5%
same,survival,[2],26.5 (inactive)
same,insulin secretion stimulation,[3],11.4% (inactive)
same,viability decrease,[4],77.9% (active)
same,tube area decrease,[5],1.2% (inactive)
same,GLP1 secretion stimulation,[6],4.4% (inactive)
same,inhibition of viability,[7],58.7% (active)
same,viability decrease (inhibition),[8],136% (active)
same,viability decrease (inhibition),[9],93.1% (active)
same,inhibition,[10],-13.6% (inactive)
same,mean signal,[11],242 (inactive)
same,red/green cell ratio (normalised),[12],0.87 (inactive)
same,normalised cell number,[12]; [20],1.03
same,normalised cell number,[12]; [21],0.9
same,z-score,[13]; [22],-0.44 (inactive) and 1.42 (inactive) and -0.699 (inactive)
same,z-score,[13]; [23],0.0615 and 0.566 and -0.497
same,remaining NAD,[14],10 nM (inactive)
same,luciferase signal,[15],52 AU (inactive)
